# Experimental data published in PubChem BioAssay (NCATS).
# Inconclusive results are not listed. The source made the active and inactive calls. Unless noted, the call rests on the fitted dose curve; in most records, active means well fitted curve in the direction sought with a large enough effect; inconclusive means small, poorly fitted or top-dose-only effect, or another doubt; inactive means no such curve, though single readings can be large; an effect the other way counts as inactive or inconclusive.
# Key:
# [1] = target: ATP-dependent 6-phosphofructokinase (Trypanosoma brucei brucei) (UniProt O15648); experiment: qHTS Assay to Find Inhibitors of T. brucei phosphofructokinase: hit validation (AID 492961);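 further: luminescence reports ADP formed as PFK phosphorylates fructose-6-phosphate with ATP; on the % scale 0 is the no-effect control and ±100 the full control effect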
# ATP-dependent 6-phosphofructokinase (Trypanosoma brucei brucei), sequence (O15648 whole entry, looked up): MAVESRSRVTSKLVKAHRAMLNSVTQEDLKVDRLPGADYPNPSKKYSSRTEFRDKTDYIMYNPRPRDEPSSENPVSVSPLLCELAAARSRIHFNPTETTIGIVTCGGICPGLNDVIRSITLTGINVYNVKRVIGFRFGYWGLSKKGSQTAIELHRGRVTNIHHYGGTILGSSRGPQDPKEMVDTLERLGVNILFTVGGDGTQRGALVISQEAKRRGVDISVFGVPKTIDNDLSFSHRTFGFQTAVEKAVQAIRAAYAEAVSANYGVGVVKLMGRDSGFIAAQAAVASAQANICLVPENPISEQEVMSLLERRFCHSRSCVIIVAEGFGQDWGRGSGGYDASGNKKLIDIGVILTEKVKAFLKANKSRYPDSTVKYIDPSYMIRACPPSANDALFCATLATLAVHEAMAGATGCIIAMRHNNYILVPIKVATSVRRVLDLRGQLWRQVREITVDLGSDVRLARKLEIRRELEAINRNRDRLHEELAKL
# In short: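 Compounds titrated; %activity normalized to 0x and 1x enzyme controls, curve-fitted. Readout: ADP-Glo luminescence after 45 min room-temperature reaction of 1.25 nM PFK, 0.1 mM ATP, 0.5 mM F6P, pH 8.0.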
# [2] = target: Ubiquitin carboxyl-terminal hydrolase 1 (Homo sapiens) (UniProt O94782); experiment: Inhibitors of USP1/UAF1: Pilot qHTS (AID 504865);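 further: rhodamine fluorescence freed from ubiquitin-rhodamine substrate followed over time; top concentration of the series differs between compounds; on the % scale 0 is the no-effect control and ±100 the full control effect; nearly all actives have a fitted effect of over 35% in size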
# Ubiquitin carboxyl-terminal hydrolase 1 (Homo sapiens), sequence (O94782 whole entry, looked up): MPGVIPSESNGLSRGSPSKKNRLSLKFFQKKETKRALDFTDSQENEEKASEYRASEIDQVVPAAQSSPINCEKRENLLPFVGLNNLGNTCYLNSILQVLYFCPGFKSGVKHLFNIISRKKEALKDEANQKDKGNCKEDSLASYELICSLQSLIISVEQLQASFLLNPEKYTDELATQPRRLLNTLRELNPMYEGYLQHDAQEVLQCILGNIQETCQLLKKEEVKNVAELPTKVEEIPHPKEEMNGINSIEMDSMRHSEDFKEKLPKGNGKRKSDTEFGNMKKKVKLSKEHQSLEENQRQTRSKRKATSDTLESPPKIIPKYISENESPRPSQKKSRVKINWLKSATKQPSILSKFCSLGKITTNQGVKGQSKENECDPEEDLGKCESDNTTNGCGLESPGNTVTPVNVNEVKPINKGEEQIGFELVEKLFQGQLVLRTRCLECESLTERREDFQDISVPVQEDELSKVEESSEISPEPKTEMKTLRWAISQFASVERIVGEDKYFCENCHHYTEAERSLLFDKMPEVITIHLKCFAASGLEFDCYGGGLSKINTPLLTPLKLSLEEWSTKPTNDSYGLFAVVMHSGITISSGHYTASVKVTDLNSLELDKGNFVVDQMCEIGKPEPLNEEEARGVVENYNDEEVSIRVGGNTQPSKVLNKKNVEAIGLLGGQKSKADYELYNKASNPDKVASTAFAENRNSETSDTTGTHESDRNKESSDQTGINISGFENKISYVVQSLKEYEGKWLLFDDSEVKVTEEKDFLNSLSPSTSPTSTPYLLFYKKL
# In short: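 Kinetic fluorescence assay: 1nM USP1/UAF1, 15 min compound preincubation, then 150nM Ub-Rho; 480/540 nm.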
# [3] = target: Luciferin 4-monooxygenase (Photinus pyralis) (UniProt P08659); experiment: Biochemical firefly luciferase enzyme assay for NPC (AID 624030);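 further: purified P. pyralis luciferase at 10 nM with luciferin and ATP substrate; 0% = DMSO and -100% = full luciferase inhibition by PTC124 control; nearly all actives have a fitted effect of over 70% in size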
# Luciferin 4-monooxygenase (Photinus pyralis), sequence (P08659 whole entry, looked up): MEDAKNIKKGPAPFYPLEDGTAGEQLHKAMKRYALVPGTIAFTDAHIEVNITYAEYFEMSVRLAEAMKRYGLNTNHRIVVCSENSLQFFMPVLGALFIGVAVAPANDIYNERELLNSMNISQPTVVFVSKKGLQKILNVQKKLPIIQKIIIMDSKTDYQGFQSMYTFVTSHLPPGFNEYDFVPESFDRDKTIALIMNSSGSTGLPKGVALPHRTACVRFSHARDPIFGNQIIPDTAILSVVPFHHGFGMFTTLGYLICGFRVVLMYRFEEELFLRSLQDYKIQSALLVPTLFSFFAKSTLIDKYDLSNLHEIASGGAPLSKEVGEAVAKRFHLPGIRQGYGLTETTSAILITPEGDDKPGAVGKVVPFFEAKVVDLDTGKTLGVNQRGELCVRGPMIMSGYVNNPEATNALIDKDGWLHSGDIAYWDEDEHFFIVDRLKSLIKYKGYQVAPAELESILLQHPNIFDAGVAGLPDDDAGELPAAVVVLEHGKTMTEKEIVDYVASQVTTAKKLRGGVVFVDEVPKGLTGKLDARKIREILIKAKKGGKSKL
# In short: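 Purified P. pyralis luciferase at 10 nM in 50 mM Tris Acetate (final), luminescence read within 5 minutes of enzyme addition to compounds. Activity normalised to PTC124 versus DMSO; concentration-response curves classed by r2, magnitude and activity.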
# [4] = S16 Schwann cell PMP22 intronic element firefly luciferase assay (AID 624032); further: potency means the concentration at half of the fitted maximal effect; nearly all actives have a fitted effect of over 30% in size
# In short: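 Rat S16 Schwann cells stably carrying firefly luciferase driven by a PMP22 intronic element, in 10% FBS, treated 24 h at 37 C. ONE-Glo luminescence normalized to PTC124 control and DMSO (0%); curves classed by r2, magnitude and activity.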
# [5] = S16 Schwann cell PMP22 intronic element beta-lactamase assay (AID 624044; calls by dose curve; further: potency means the concentration at half of the fitted maximal effect; nearly all actives have a fitted effect of over 15% in size); details: S16 rat Schwann cells, PMP22 element beta-lactamase FRET, 24 h; ratio activity, negative = inhibition: at 38.3 µM (top of the series) unless noted
# In short: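 Rat S16 Schwann cells with beta-Lac driven by a PMP22 intronic element, compound-treated 24 h at 37 °C. LiveBLAzer FRET B/G read: 460 nm normalized to potassium clavulanate vs DMSO; 535 nm FRET as viability; concentration-effect curves classified.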
# [6] = Primary qHTS for Huh7 cytotoxicity: counterscreen for inhibitors of MERS-S pseudotyped particle cell entry (AID 1479147; calls by dose curve; further: on the % scale 0 is the no-effect control and ±100 the full control effect); details: outcome: dose series up to 57.1 µM unless noted
# [7] = Primary qHTS for inhibitors of MERS-S pseudo-typed particle cell entry (AID 1479149; calls by dose curve; further: on the % scale 0 is the no-effect control and ±100 the full control effect; nearly all actives have a fitted effect of over 60% in size); details: outcome: dose series up to 57.1 µM unless noted
# [8] = Primary qHTS for Vero E6 cytotoxicity: counterscreen for inhibitors of SARS-S pseudo-typed particle cell entry (AID 1479150; calls by dose curve); details: outcome: dose series up to 57.1 µM unless noted
# [9] = Cytotoxicity counterscreen for inhibitors of SARS-CoV-2 cell entry (AID 1645845; calls by dose curve; further: nearly all actives have a fitted effect of over 50% in size); details: outcome: dose series up to 57.1 µM unless noted
# In short: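 HEK293-ACE2 cells (Expi293F stably expressing human ACE2) seeded overnight, then compound for 1 h plus 48 h at 37C. Viability as ATP content by luminescence; normalized to wells with cells and media-only wells.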
# [10] = Primary qHTS to identify inhibitors of SARS-CoV-2 cell entry (AID 1645846; calls by dose curve; further: nearly all actives have a fitted effect of over 45% in size); details: SARS-CoV-2 pseudovirus cell entry assay, luminescence; activity change, negative = inhibition: at 57.1 µM (top of the series) unless noted
# In short: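 Data are normalized to wells receiving SARS-CoV-2-S pseudoparticles and those given bald particles. Entry signal was luciferase luminescence in stable hACE2 Expi293F cells, 48 hr post-infection, after 1 hr compound pretreatment.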
# [11] = target: Glutathione peroxidase 1 (Homo sapiens) (UniProt P07203); experiment: Primary qHTS Assay for Inhibitors of Recombinant Selenoprotein Glutathione Peroxidase 1 (GPX1) (AID 1845191); further: on the % scale 0 is the no-effect control and ±100 the full control effect; nearly all actives have a fitted effect of over 65% in size
# Glutathione peroxidase 1 (Homo sapiens), sequence (P07203 whole entry, looked up): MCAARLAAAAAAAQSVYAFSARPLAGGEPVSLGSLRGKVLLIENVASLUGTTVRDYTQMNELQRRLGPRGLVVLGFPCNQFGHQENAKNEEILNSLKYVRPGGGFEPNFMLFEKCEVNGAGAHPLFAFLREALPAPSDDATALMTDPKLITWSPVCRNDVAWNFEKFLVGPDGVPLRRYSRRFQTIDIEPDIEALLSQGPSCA
# In short: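 GR-coupled assay: compounds preincubated 30 min at room temperature with GPX1, then reaction started with CHP; final 10 nM GPX1, 1 mM GSH, 0.5 mM CHP, 0.5 mM NADPH, 100 nM GR, 0.01% BSA, pH 7.5 Tris buffer. NADPH fluorescence (340/450 nm) read at 0 and 15 min.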
# [12] = target: Phospholipid hydroperoxide glutathione peroxidase GPX4 (Homo sapiens) (UniProt P36969); experiment: Primary qHTS Assay for Inhibitors of Recombinant Selenoprotein Glutathione Peroxidase 4 (GPX4) (AID 1845192); further: on the % scale 0 is the no-effect control and ±100 the full control effect; nearly all actives have a fitted effect of over 65% in size
# Phospholipid hydroperoxide glutathione peroxidase GPX4 (Homo sapiens), sequence (P36969 whole entry, looked up): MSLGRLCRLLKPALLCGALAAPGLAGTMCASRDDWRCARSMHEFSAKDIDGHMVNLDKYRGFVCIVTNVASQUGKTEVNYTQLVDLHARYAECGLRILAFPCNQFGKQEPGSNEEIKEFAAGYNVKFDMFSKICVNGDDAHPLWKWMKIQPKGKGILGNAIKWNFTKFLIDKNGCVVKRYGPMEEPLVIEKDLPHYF
# In short: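 GR-coupled assay: recombinant GPX4 preincubated 30 min with compound at room temperature; final 200 nM GPX4, 1 mM GSH, 0.5 mM cumene hydroperoxide, 0.5 mM NADPH, 100 nM GR, 0.01% BSA, pH 7.5 Tris. NADPH fluorescence (340/450 nm) read at 0 and 15 min.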
# [13] = qHTS profiling for inhibitors of Plasmodium falciparum proliferation (AID 504749); further: potency means the concentration at half of the fitted maximal effect; nearly all actives have a fitted effect of over 60% in size; details: P. falciparum in erythrocytes, SYBR Green DNA, 72 h
# In short: (§1)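 Readout was DNA-dye fluorescence from lysed cultures, ex 485/em 535 nm. Parasitized red cells had grown 72 h with compound; data scaled between 0.29 uM artemisinin and DMSO wells and corrected using vehicle-only plates.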
# 3D7 = experiment: as above; details: P. falciparum in erythrocytes, SYBR Green DNA, 72 h; series mostly up to 28.7 µM
# In short: as §1
# 7G8 = experiment: as above; details: P. falciparum in erythrocytes, SYBR Green DNA, 72 h; series mostly up to 12.8 µM
# In short: as §1
# AA1029 = experiment: as above; details: P. falciparum in erythrocytes, SYBR Green DNA, 72 h; series mostly up to 28.7 µM
# In short: as §1
# AS120 = experiment: as above; details: P. falciparum in erythrocytes, SYBR Green DNA, 72 h; series mostly up to 28.7 µM
# In short: as §1
# ATS189 = experiment: as above; details: P. falciparum in erythrocytes, SYBR Green DNA, 72 h; series mostly up to 28.7 µM
# In short: as §1
# ATS95 = experiment: as above; details: P. falciparum in erythrocytes, SYBR Green DNA, 72 h; series mostly up to 28.7 µM
# In short: as §1
# C2A = experiment: as above; details: P. falciparum in erythrocytes, SYBR Green DNA, 72 h; series mostly up to 28.7 µM
# In short: as §1
# CP185 = experiment: as above; details: P. falciparum in erythrocytes, SYBR Green DNA, 72 h; series mostly up to 28.7 µM
# In short: as §1
# CP191 = experiment: as above; details: P. falciparum in erythrocytes, SYBR Green DNA, 72 h; series mostly up to 28.7 µM
# In short: as §1
# CP192 = experiment: as above; details: P. falciparum in erythrocytes, SYBR Green DNA, 72 h; series mostly up to 28.7 µM
# In short: as §1
# CP194 = experiment: as above; details: P. falciparum in erythrocytes, SYBR Green DNA, 72 h; series mostly up to 28.7 µM
# In short: as §1
# CP201 = experiment: as above; details: P. falciparum in erythrocytes, SYBR Green DNA, 72 h; series mostly up to 28.7 µM
# In short: as §1
# CP203 = experiment: as above; details: P. falciparum in erythrocytes, SYBR Green DNA, 72 h; series mostly up to 28.7 µM
# In short: as §1
# CP211 = experiment: as above; details: P. falciparum in erythrocytes, SYBR Green DNA, 72 h; series mostly up to 28.7 µM
# In short: as §1
# CP215 = experiment: as above; details: P. falciparum in erythrocytes, SYBR Green DNA, 72 h; series mostly up to 28.7 µM
# In short: as §1
# CP217 = experiment: as above; details: P. falciparum in erythrocytes, SYBR Green DNA, 72 h; series mostly up to 28.7 µM
# In short: as §1
# CP237 = experiment: as above; details: P. falciparum in erythrocytes, SYBR Green DNA, 72 h; series mostly up to 28.7 µM
# In short: as §1
# CP238 = experiment: as above; details: P. falciparum in erythrocytes, SYBR Green DNA, 72 h; series mostly up to 28.7 µM
# In short: as §1
# CP247 = experiment: as above; details: P. falciparum in erythrocytes, SYBR Green DNA, 72 h; series mostly up to 28.7 µM
# In short: as §1
# CP250 = experiment: as above; details: P. falciparum in erythrocytes, SYBR Green DNA, 72 h; series mostly up to 12.8 µM
# In short: as §1
# CP252 = experiment: as above; details: P. falciparum in erythrocytes, SYBR Green DNA, 72 h; series mostly up to 12.8 µM
# In short: as §1
structure (smiles),measurement,setting,value
CO[C@@H](COC(N)=O)C1=C(N2CC2)C(=O)C(C)=C(N2CC2)C1=O,Potency,[1],inactive
same,Potency,[2],inactive
same,Potency,[3],inactive
same,Potency,[4],36.1 µM (active)
same,Potency,[5],0.354 µM (active)
same,Potency,[6],inactive
same,Potency,[7],inactive
same,Potency,[8],inactive
same,Potency,[9],inactive
same,"activity change, negative = inhibition",[10],-18.1%
same,Potency,[11],inactive
same,Potency,[12],inactive
same,Potency,[13]; parasite line A,0.891 µM (active)
same,Potency,[13]; parasite line B,1.41 µM (active)
same,Potency,3D7,1.26 µM (active)
same,Potency,7G8,1.26 µM (active)
same,Potency,AA1029,1.41 µM (active)
same,Potency,AS120,0.891 µM (active)
same,Potency,ATS189,2.82 µM (active)
same,Potency,ATS95,1.41 µM (active)
same,Potency,C2A,0.794 µM (active)
same,Potency,CP185,0.794 µM (active)
same,Potency,CP191,0.708 µM (active)
same,Potency,CP192,1.69 µM (active)
same,Potency,CP194,1.69 µM (active)
same,Potency,CP201,3.38 µM (active)
same,Potency,CP203,1.51 µM (active)
same,Potency,CP211,0.675 µM (active)
same,Potency,CP215,1.9 µM (active)
same,Potency,CP217,3.16 µM (active)
same,Potency,CP237,1.26 µM (active)
same,Potency,CP238,1.41 µM (active)
same,Potency,CP247,0.708 µM (active)
same,Potency,CP250,1.41 µM (active)
same,Potency,CP252,0.794 µM (active)
